# ssDAF-12 act: activates DAF-12 receptor from parasite S. stercoralis | 370,000 tested, 1% active | AID 652126 | activation, % at 6.8 µM | HEK293 ssDAF-12/GRIP1 lit1-tk-luc reporter, luminescence; % of 3 µM dafachronic acid response;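 active = activation above the mean over all tested compounds plus 3 SD, cut at about 0.9% in these data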;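 also: 0% = DMSO-only wells and 100% = 3 µM delta7-dafachronic acid wells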
# DAX1 inh-1: NR0B1 (DAX1) inhibition. 340,000 tested, 0.99% active. HEK293 Gal4-DAX1 luciferase reporter, luminescence. inhibition, % at 6.75 µM. P51843;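 active = inhibition above the mean over all tested compounds plus 3 SD, cut at about 4.2% in these data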;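 also: 0% = DAX1-transfected cells with DMSO and 100% = empty-vector control cells with DMSO; inhibition shows as a rise in luminescence from relieved DAX1 repression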
# Target sequence (P51843 207-470 limits assumed): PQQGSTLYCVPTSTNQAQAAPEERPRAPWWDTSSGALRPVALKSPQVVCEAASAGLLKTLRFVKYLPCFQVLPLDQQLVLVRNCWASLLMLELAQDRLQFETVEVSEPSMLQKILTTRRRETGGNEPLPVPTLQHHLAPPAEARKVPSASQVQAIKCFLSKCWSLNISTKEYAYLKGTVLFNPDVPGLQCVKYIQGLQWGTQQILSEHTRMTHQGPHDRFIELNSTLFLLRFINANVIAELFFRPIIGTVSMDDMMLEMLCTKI
# DAX1 inh-2: inhibitors of DAX1 repression of SF-1 activated StAR promoter; AID 652010; 370,000 tested, 1.1% active; inhibition, % at 6.8 µM; HEK293T StAR-luciferase reporter, SF-1/DAX-1 repression relief;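 active = inhibition above the mean over all tested compounds plus 3 SD, cut at about 3.6% in these data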;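 also: 0% = DAX-1 cells with DMSO and 100% = cells lacking DAX-1 with DMSO; higher inhibition means more luminescence from relief of DAX-1 repression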
# hcDAF-12 act: activates DAF-12 receptor from parasite H. contortus; 370,000 tested, 1.4% active; activation, % at 6.8 µM; HEK293 hcDAF-12 lit1-tk-luc reporter, luminescence; 0% DMSO, 100% Δ7-dafachronic acid;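 active = activation above the mean of all tested compounds plus 3 SD, cut at about 5.5% in these data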;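 also: 100% = response to 3 µM Δ7-dafachronic acid high control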
# hgDAF-12 ag: activates the H. glycines DAF-12 receptor ligand-binding domain; activation, % at 6.8 µM; AID 687014; HEK293 GAL4-hgDAF12 UAS-luciferase reporter, agonist luminescence; normalized to butyrate control; 370,000 tested, 1.8% active;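 active = activation above a cutoff set at the mean of all screened compounds plus 3 SD, cut at about 10% in these data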;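 also: 0% = DMSO wells and 100% = sodium butyrate wells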
# LXR ag: counter-screen for hcDAF-12 agonists: agonists of human LXR-beta; shares compounds with hcDAF-12 act; AID 743027; activation, % at 6.8 µM; 3,400 tested, under 10 active; HEK293 Gal4-LXR tk-luc reporter, luminescence, 24 h; normalized: DMSO 0%, positive control 100%;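 active = mean percent activation of the reporter above a cutoff set as the average over tested compounds plus their standard deviation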
# Target sequence (P55055 whole entry, looked up, the tested form may be a part): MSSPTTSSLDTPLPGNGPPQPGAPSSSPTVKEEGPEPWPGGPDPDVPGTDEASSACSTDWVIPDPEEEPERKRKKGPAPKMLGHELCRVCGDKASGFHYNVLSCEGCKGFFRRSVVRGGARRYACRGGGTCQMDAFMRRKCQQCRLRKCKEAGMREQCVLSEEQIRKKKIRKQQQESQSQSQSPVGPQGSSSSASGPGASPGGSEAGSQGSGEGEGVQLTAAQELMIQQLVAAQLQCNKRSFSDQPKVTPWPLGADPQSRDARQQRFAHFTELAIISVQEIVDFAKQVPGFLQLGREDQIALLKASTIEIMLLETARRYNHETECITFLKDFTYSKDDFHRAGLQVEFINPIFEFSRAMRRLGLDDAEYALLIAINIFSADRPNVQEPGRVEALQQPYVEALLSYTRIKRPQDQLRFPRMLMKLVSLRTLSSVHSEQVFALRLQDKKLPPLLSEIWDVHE
# hcDAF12 ag: hcDAF-12 agonism, confirmation assay; activation, % at 6.8 µM; AID 743032; shares compounds with hcDAF-12 act; HEK293 hcDAF-12 lit1-tk-luc reporter, luminescence; % of Δ7-dafachronic acid response; 3,400 tested, 61% active;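 active = mean activation across triplicate tests above the threshold derived from the earlier primary screen, cut at about 5.5% in these data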;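 also: 0% = DMSO only wells and 100% = 3 µM Δ7-dafachronic acid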
# Starred values were filed as active, the others as inactive; x = no result shown. Shown are actives, neighbours in structure and some others; about 4.1% of the full set was active somewhere.
SMILES,ssDAF-12 act,DAX1 inh-1,DAX1 inh-2,hcDAF-12 act,hgDAF-12 ag,LXR ag,hcDAF12 ag
CCCOc1ccc(CN(CCO)CCO)cc1[N+](=O)[O-],0.1,0.9,0.7,7.3*,1.9,-0.3,3.9
Cc1cc(C)nc(SCC(=O)OCC(=O)Nc2nc3ccccc3s2)n1,-0.3,-1.0,0.3,8.5*,4.0,0.1,6.5*
O=C(NC(=S)Nc1cccc2cccnc12)c1cccs1,-0.9,-1.2,-0.5,6.6*,0.3,-0.1,3.8
Cc1cc(NC(=O)CCl)n(-c2nc3ccccc3s2)n1,0.4,-1.1,0.9,6.8*,-0.4,0.1,5.1
COc1ccc(NC(=O)Nc2nc3ccccc3s2)cc1,0.5,2.3,2.2,7.1*,11.2*,0.7,1.8
CCCOc1ccc(C(=O)NC(=S)Nc2nc3ccccc3s2)cc1,0.1,0.7,0.8,6.9*,1.5,0.0,7.6*
O=C(NCc1cccs1)O[C@H]1CC[C@@]23CCCN2C(=O)CCC[C@H]3C1,-1.4,x,x,0.6,-4.6,x,x
COc1ccc(Cl)cc1NC(=O)c1[nH]c(C)c(C(C)=O)c1C,-0.2,0.0,0.1,2.8,2.0,x,x
COc1ccc2ccccc2c1C=NNC(=O)c1cc(-c2ccc(C)cc2)n[nH]1,-0.6,x,-2.6,-2.5,7.5,x,x
COC(=O)[C@]12C[C@H](CC(=O)NCc3ccccc3)C(=O)N(CCc3ccc(OC)c(OC)c3)C1=C[C@H](C1CCCC1)O[C@@H]2C,-2.0,x,-0.6,-2.0,0.8,x,x
Cc1nnc(SCc2nc3ccccc3s2)n1N,1.0*,3.6,4.1*,9.5*,7.7,0.7,12.3*
COC(=O)[C@]12C[C@H](CC(=O)NCCCCc3ccccc3)C(=O)N(Cc3ccc(Cl)cc3Cl)C1=C[C@H](C(C)C)O[C@@H]2C1CC1,0.1,x,-0.5,-1.1,0.4,x,x
COC(=O)[C@]12C[C@H](CC(=O)N3CCN(C(=O)C4CC4)CC3)C(=O)N(Cc3ccco3)C1=C[C@H](C(C)C)O[C@@H]2C1CC1,-1.7,x,0.3,-3.0,0.0,x,x
O=C(NCCCN1CCOCC1)c1ccc2ccccc2c1,-0.2,1.7,0.8,-1.9,3.5,x,x
Cn1c(C(=O)N2CCCC(C(=O)O)C2)cc2sccc21 (stereo not given),-1.1,0.1,0.2,0.6,0.4,x,x
O=C(O)c1cc(N/N=C/c2cccc3ccccc23)ccc1Cl,-0.5,2.1,0.5,8.4*,1.3,1.0,8.2*
O=C(NNC1CC(=O)N(c2ccc(Cl)cc2)C1=O)c1ccccc1Cl (stereo not given),-1.5,0.2,-0.7,2.9,2.5,x,x
Cc1cc(C)nc(NC(=O)CSc2nc3ccccc3s2)n1,2.1*,0.9,3.0,7.7*,9.9,1.0,9.3*
CC(=O)NCCN=C(C)c1sc2ccccc2c1O,0.7,0.1,0.7,0.6,6.1,x,x
COc1ccc(NC(=O)c2ccc3ccccc3n2)cc1S(=O)(=O)N1CCCCC1,0.1,1.4,1.6,8.9*,5.2,0.1,3.9
Nc1[nH]c(C(=O)c2ccccc2)c(-c2cccc3ccccc23)c1C(=O)c1c(-c2ccccc2)[nH]c2ccccc12,-1.7,x,x,-3.2,-2.0,x,x
S=C1Nc2ccccc2CS1,-1.0,-1.6,-0.9,-1.1,0.9,x,x
c1ccc2oc(SCc3nc4ccccc4s3)nc2c1,1.9*,4.4*,1.6,10.1*,7.9,0.8,11.0*
COc1ccc(S(=O)(=O)N2CCCCCC2)cc1C(=O)N(C)CC(=O)Nc1ccc(Cl)c(Cl)c1,-1.2,-0.3,-2.1,-0.3,-2.5,x,x
Cc1cccc(Nc2nnc(SC/C(O)=C(\C#N)c3nc4ccccc4[nH]3)s2)c1,1.5*,-0.4,0.8,7.2*,0.1,-0.1,7.0*
SMILES,ssDAF-12 act,DAX1 inh-1,DAX1 inh-2,hcDAF-12 act,hgDAF-12 ag,LXR ag,hcDAF12 ag
CCCCOC(=O)Nc1ccc(N2CCOCC2)cc1,-1.1,2.6,1.0,2.2,6.0,x,x
O=S(=O)(Nc1nc2ccccc2nc1N1CCN(c2ccccc2)CC1)c1ccc(F)cc1,0.8,-1.4,0.1,8.3*,0.3,-0.1,5.1
O=C(Nc1ccccc1Cl)c1cc2ccccc2o/c1=N\O,2.1*,4.7*,1.6,11.3*,12.8*,1.5,12.9*
N/C(=N\OC(=O)c1ccccc1Cl)c1ccc(Cl)cc1,1.5*,1.9,1.6,9.1*,9.1,1.4,14.7*
COCC(C)NC(=O)c1noc2c1CCc1cc(OC)ccc1-2 (stereo not given),-1.8,1.5,1.4,0.8,5.8,x,x
CSc1ccccc1NC(=O)c1cc(CC(C)C)on1,0.2,0.5,2.0,7.5*,10.6*,0.5,3.8
C[n+]1ccccc1/C=C1\Sc2ccccc2N1CCO,-0.9,1.8,-0.3,0.5,-3.4,x,x
CCCn1c(/C=C/c2ccccc2)nc2ccccc21,0.0,1.4,3.6*,6.6*,10.9*,0.8,7.9*
COc1ccc2c(c1)CN1CN(Cc3ccccc3)S(=O)(=O)CC21 (stereo not given),-1.7,x,0.0,-0.2,3.0,x,x
c1ccc(-c2nc3ccccc3c3nc4ccccc4n23)cc1,-2.0,1.2,-0.3,-2.9,-1.5,x,x
Nn1c(SCC(=O)N2c3ccccc3Sc3ccc(Cl)cc32)nnc1-c1cc(-c2ccc(F)cc2)n[nH]1,-1.5,x,-1.1,-0.2,5.1,x,x
O=C(CSc1nnc(COc2ccccc2)n1Cc1ccco1)Nc1ccc(OCc2ccccc2)cc1,-0.9,x,-1.8,-1.9,4.2,x,x
COc1ccc(OC)c(-c2nc(C(=O)NC3CCN(Cc4ccccc4)CC3)cc3c2[nH]c2ccccc23)c1,-1.6,0.6,1.5,-0.8,-1.3,x,x
CC(=O)c1cc(-c2cccc(CO)c2)c(=O)n2c1CCC2,-1.4,x,0.1,-1.8,-0.8,x,x
O=C(Nc1ccc(F)cc1)c1nsc(Cl)c1Cl,2.8*,2.7,1.6,9.7*,10.7*,1.1,10.7*
COc1ccc(-c2nc3c(Br)c(N)c(Br)cc3o2)cc1,x,1.0,x,x,x,x,x
Cc1cccc(-c2cc3c(nn2)-c2ccccc2C3=O)c1,1.7*,-0.6,1.3,6.6*,4.7,1.1,8.6*
Cc1cccc(-n2ncc3c(N)ncnc32)c1,-0.9,-0.1,2.2,1.9,5.7,x,x
CCOC(=O)Cc1nc(N2CCCN(C(C)=O)CC2)c2c(C)c(C(=O)OCC)sc2n1,-1.6,x,-1.3,6.9*,0.2,-0.4,-1.9
Cc1cccc2cc3c(nc12)-c1ccccc1C3=O,-0.1,1.0,0.7,7.2*,1.9,0.3,4.7
CC(C)c1[nH]nc2c1C(C(C)C)C(C#N)=C(N)O2 (stereo not given),1.3*,-0.4,0.4,6.9*,-1.7,-0.1,7.8*
C=CCOc1ccc(C(c2c(C(=O)O)[nH]c3ccccc23)c2c(C(=O)O)[nH]c3ccccc23)cc1,0.1,1.7,-0.2,7.5*,3.1,-0.1,7.6*

# Source: PubChem BioAssay (The Scripps Research Institute Molecular Screening Center)
